Results on seven compounds are retold here after PubChem BioAssay (EPA / NIEHS).

A short description of test [1]: CCTE_Shafer_MEA_acute_per_network_burst_spike_number_std: CCTE's Neural Acute Assay for Standard Deviation of Number of Spikes in a Network Burst, Shafer Lab (AID 2284020).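 Also: fitted for decrease in spike-number SD versus DMSO so actives lower it.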 The method, boiled down:
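Acute MEA exposure, rat cortical neurons, 0.03-40 uM. Per-well % change versus own baseline; DMSO as negative control.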

The nature of test [2]: CCTE_Shafer_MEA_acute_per_network_burst_electrodes_number_mean: CCTE's Neural Acute Assay for Mean Number of Electrodes in a Network Burst, Shafer Lab (AID 2284021).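 Also: curves fitted for decreases only so hits reduce electrodes per burst.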 In outline: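 Rat primary cortical neurons on 48-well MEAs, DIV 13 or 15, were treated at 0.03-40 uM. Spikes were detected at 8x rms noise and recorded at 37 C. The mean electrodes per network burst in a 40 min exposure recording was expressed as percent change from a 40 min baseline.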

Test [3] is described as follows: CCTE_Shafer_MEA_acute_network_burst_percentage: CCTE's Neural Acute Assay for Percentage of Network Bursts, Shafer Lab (AID 2284022).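 Also: curves fitted for loss so actives lower network burst percentage.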 In outline: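 Rat primary cortical neuron networks on 48-well MEA plates, DIV 13 or 15, treated acutely with compound (0.03-40 uM, at least three wells). Percent of spikes within network bursts compared between 40-min recordings before and during exposure at 37 C, expressed as percent change.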

Test [4] in a line: CCTE_Shafer_MEA_acute_cross_correlation_area: CCTE's Neural Acute Assay for Area of Cross Correlation, Shafer Lab (AID 2284024).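 Also: curves fitted for loss of cross-correlation area so actives lower synchrony.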 The method, boiled down:
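Rat primary cortical neurons on 48-well MEA, DIV 13 or 15; compounds 0.03-40 uM. Baseline and post-exposure 40 min recordings at 37 C; percent change in area under pooled inter-electrode cross-correlation near zero lag, relative to DMSO.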

The nature of test [5]: CCTE_Shafer_MEA_acute_cross_correlation_HWHM: CCTE's Neural Acute Assay for Cross Correlation at Half Width at Half Maximum, Shafer Lab (AID 2284026).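 Also: percent change per well from pre-dose baseline in spike cross-correlogram half width; hits are a decrease in cross-correlogram half width relative to DMSO.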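 As to outcome: spontaneous network firing of rat primary cortical neurons on multiwell microelectrode arrays.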 In outline:
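Rat primary cortical neurons on 48-well MEA plates; 40-min baseline and 40-min post-exposure recordings at 37 C on DIV 13 or 15, compounds 0.03-40 uM. Spikes detected at 8x rms noise; percent change in cross-correlogram HWHM per well vs baseline.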

Test [6] can be described thus: CCTE_Shafer_MEA_acute_synchrony_index: CCTE's Neural Acute Assay for Synchrony, Shafer Lab (AID 2284027).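 Also: network synchrony index of spontaneous spiking in primary rat cortical neurons on MEAs; fitted for loss of signal so actives lower synchrony relative to DMSO.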 In outline:
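Plates equilibrated 20 min at 37 C, baseline recorded 40 min, compound (0.03-40 uM) added, then 40 min more recorded. Cells: primary rat cortical neurons, DIV 13 or 15. Per-well synchrony index change analysed in negative direction against DMSO.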

Test [7] can be described thus: CCTE_Shafer_MEA_dev_per_burst_spike_percent: CCTE's Neural Network Formation Assay for Percent of Spikes in a Burst, Shafer Lab (AID 2284032).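 As to AC50: fitted as a decrease in burst spike percentage below DMSO baseline.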 In outline: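 Value is trapezoidal AUC over recordings on days 5, 7, 9 and 12 of the well-mean fraction of spikes falling in single-electrode bursts; rat cortical cultures exposed continuously from plating, treatment renewed DIV 5 and 9, fitted downward against DMSO.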

A short description of test [8]: CCTE_Deisenroth_AIME_384WELL_CTox_Active: Cytotoxicity Assessment (CTOX) in CCTE's 384-well Estrogen Receptor Transactivation Assay with AIME metabolic competence (metabolism positive), Deisenroth Lab (AID 2284037; active = hit-call score of the fitted dose curve at least 0.9, where 1 is the maximum;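 also: chemicals first conditioned 2 h by alginate-bound induced rat liver S9 before cells; activity means signal loss indicating cell death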). In outline:
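VM7Luc4E2 breast cells received medium pre-incubated 2 h with chemical over alginate microspheres holding induced male Sprague Dawley rat liver S9; viability read 24 h later by protease-substrate fluorescence. Loss of signal, bidirectional fit, 0.002–200 uM.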

The nature of test [9]: CCTE_Deisenroth_AIME_384WELL_CTox_Inactive: Cytotoxicity Assessment (CTOX) in CCTE's 384-well Estrogen Receptor Transactivation Assay without AIME metabolic competence (metabolism negative), Deisenroth Lab (AID 2284039; active = hit-call score of the fitted dose curve at least 0.9, where 1 is the maximum;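 also: cell viability via live-cell protease substrate cleaved to fluorescent probe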). In outline: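 Fluorescent protease-substrate viability readout after 24 h exposure of VM7Luc4E2 cells to conditioned medium. Chemicals (0.002–200 uM) first sat 2 h over alginate-water beads, no S9. Data fitted bidirectionally, loss of signal meaning viability loss.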

A short description of test [10]: CCTE_Shafer_MEA_dev_burst_rate: CCTE's Neural Network Formation Assay for Burst Rate, Shafer Lab (AID 2284042).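 As to AC50: potency for loss of burst rate below DMSO control.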 The method, boiled down: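 Exposure ran continuously over 12 days of network development in rat cortical cultures, with compound refreshed during full media changes on DIV 5 and 9. Single-electrode bursts per recording time, well-mean over active electrodes, trapezoidal AUC across days 5–12, fitted downward relative to DMSO.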

The nature of test [11]: CCTE_Shafer_MEA_dev_burst_duration_mean: CCTE's Neural Network Formation Assay for Mean Burst Duration, Shafer Lab (AID 2284045).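 As to AC50: curve fitted for loss meaning shorter burst duration than DMSO.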 The method, boiled down:
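Network-formation assay in primary rat cortical neurons; treatment spans twelve days of development. Mean burst duration per well is integrated by trapezoidal AUC and fitted in the loss-of-signal direction against DMSO baseline.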

Test [12] in a line: CCTE_Shafer_MEA_dev_interburst_interval_mean: CCTE's Neural Network Formation Assay for Mean Interburst Interval, Shafer Lab (AID 2284046).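 Also: curve fitted for decrease in interburst interval relative to DMSO.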 In outline: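 Primary rat cortical neurons on PEI-coated 48-well MEA plates (laminin added with cells at plating) (16 electrodes/well), exposed from plating day 0 with renewal at DIV 5 and 9. Mean inter-burst interval averaged over bursting electrodes, AUC across days 5, 7, 9, 12; DMSO baseline.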

A short description of test [13]: CCTE_Shafer_MEA_dev_inter_network_spike_interval_mean: CCTE's Neural Network Formation Assay for Mean Inter-network Spike Interval, Shafer Lab (AID 2284047).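 As to AC50: potency for a decrease in mean inter-network spike interval below DMSO.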 In outline: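 Mean time between consecutive network-spike peaks, recorded extracellularly (adaptive spike detection) on DIV 5, 7, 9 and 12, summarized as trapezoidal AUC. Rat cortical cultures on MEAs dosed continuously days 0–12, re-dosed at feeds; loss-of-signal fit relative to DMSO.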

A short description of test [14]: CCTE_Shafer_MEA_dev_network_spike_number: CCTE's Neural Network Formation Assay for Number of Network Spikes, Shafer Lab (AID 2284048).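 Also: synchronized bursts across electrodes counted on days 5 7 9 12 and integrated as AUC.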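 As to AC50: fit as a loss of signal meaning fewer network spikes than DMSO.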 In outline:
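Extracellular recordings from 16-electrode wells track network formation in rat cortical cultures under continuous treatment from plating. The endpoint is network spike number, expressed as AUC across DIV 5–12 relative to DMSO vehicle.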

Test [15] can be described thus: CCTE_Shafer_MEA_dev_network_spike_duration_std: CCTE's Neural Network Formation Assay for Standard Deviation of Network Spike Duration, Shafer Lab (AID 2284052).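 Also: hits are decreases in network spike duration SD versus DMSO vehicle.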 The method, boiled down:
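Network spike duration variability was collapsed across recordings on days 5, 7, 9 and 12 by trapezoidal area-under-curve and fitted downward against DMSO. Cultures were rat cortical neurons on PEI-coated MEA plates, dosed continuously from plating, refed with compound DIV 5/9.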

The nature of test [16]: CCTE_Shafer_MEA_dev_active_electrodes_number: CCTE's Neural Network Formation Assay for Number of Active Electrodes, Shafer Lab (AID 2284040; active = hit-call score of the fitted dose curve at least 0.9, where 1 is the maximum;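 as to AC50: potency for loss of active electrodes versus DMSO so lower counts are hits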). The method, boiled down: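 Counts electrodes per well firing at least 5 spikes/min, recorded on days 5, 7, 9 and 12 in rat cortical cultures dosed continuously from plating (treatment refreshed DIV 5, 9). Value is the area under the curve over recordings, fitted downward relative to DMSO.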

In test [17] the target is Estrogen receptor (Homo sapiens) (UniProt P03372). The experiment in a line: CCTE_Deisenroth_AIME_384WELL_LUC_Active: CCTE's 384-well Estrogen Receptor Transactivation Assay with AIME metabolic competence (ERTA luciferase; metabolism positive), Deisenroth Lab (AID 2284030; active = hit-call score of the fitted dose curve at least 0.9, where 1 is the maximum). In outline: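 Chemicals (10-point, 0.002-200 uM) were first incubated 2 hours with alginate-immobilized induced male Sprague Dawley rat liver S9. The conditioned medium was then applied to VM7Luc4E2 cells for 24 hours, with ER luciferase induction read by luminescence relative to 17beta-estradiol.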

Test [18] has the same target. Description: CCTE_Deisenroth_AIME_384WELL_LUC_Shift: CCTE's 384-well Estrogen Receptor Transactivation Assay with AIME metabolic competence data shift (ERTA luciferase; difference in metabolism positive and negative), Deisenroth Lab (AID 2284041).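 Also: shift is response with S9 minus without S9 so positive means metabolism raised ER signal.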 In outline: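 Here, parent compounds undergo 2 h phase I metabolism by PB/BNF-induced rat S9 before 24 h transactivation in VM7Luc4E2 cells; the curve models S9-positive minus S9-negative response over a 10-point series.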

The subject of another test is DIO2 (gene 1734). Description: CCTE_GLTED_hDIO2: CCTE's human Deiodinase 2 (DIO2) Inhibition Assay, Great Lakes Toxicology and Ecology Division (GLTED) Lab (AID 2284050; active = hit-call score of the fitted dose curve at least 0.9, where 1 is the maximum). The method, boiled down:
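Inhibition is judged by reduced iodide release: uninhibited human DIO2 frees iodide from substrate over 3 h, measured afterward by Sandell-Kolthoff colorimetry. Iodinated chemicals or nitrite, iron and thiocyanate may interfere.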

Several values for one entry are separate records, joined by “and”; a condition that tells them apart may be missing. Equal entries are not always repeated. Inconclusive results are not listed. Activity calls are given as the source filed them. The calls were made as follows, unless noted: active = hit-call score of the fitted dose curve at least 0.9, where 1 is the maximum; inactive = score below 0.9.

Estrogen receptor (Homo sapiens), sequence (P03372 whole entry, looked up): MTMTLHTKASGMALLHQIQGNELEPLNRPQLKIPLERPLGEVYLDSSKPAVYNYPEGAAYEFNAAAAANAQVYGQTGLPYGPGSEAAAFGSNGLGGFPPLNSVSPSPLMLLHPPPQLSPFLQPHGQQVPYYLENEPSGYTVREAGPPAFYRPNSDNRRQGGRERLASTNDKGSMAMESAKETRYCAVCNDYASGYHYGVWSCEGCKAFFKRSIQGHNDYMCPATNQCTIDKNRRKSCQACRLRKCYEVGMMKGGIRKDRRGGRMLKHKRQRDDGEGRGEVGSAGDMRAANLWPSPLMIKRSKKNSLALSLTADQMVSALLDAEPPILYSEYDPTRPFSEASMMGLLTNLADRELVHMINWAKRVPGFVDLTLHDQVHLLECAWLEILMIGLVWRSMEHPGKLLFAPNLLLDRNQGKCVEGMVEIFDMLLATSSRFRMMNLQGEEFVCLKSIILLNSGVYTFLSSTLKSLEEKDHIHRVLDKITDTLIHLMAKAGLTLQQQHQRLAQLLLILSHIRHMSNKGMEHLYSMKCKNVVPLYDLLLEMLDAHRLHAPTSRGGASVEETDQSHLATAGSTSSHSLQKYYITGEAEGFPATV

The AC50 is the midpoint of the concentration-response curve, whichever way the signal moves. For `CC1=NNC(=O)N(/N=C/c2cccnc2)C1`, the outcome in [1], in test [2], in test [3], in [4], in [5] and in test [6] was inactive. Further, the compound was classed as inactive in test [7], in test [8], in [9], in test [10], in test [12] and in test [13]. Further, the compound was called inactive in test [14] and in test [15]. Also, the half-maximal activity concentration (AC50) in test [11] is 24800 nM (active).
As for `CN(C)NC(=O)CCC(=O)O`, the compound was classed as inactive in test [1], in [2], in [3], in test [4], in test [5] and in [6].
Take `CC(C)[C@H](C(=O)O[C@H](C#N)c1cccc(Oc2ccccc2)c1)c1ccc(Cl)cc1`: the call in [1], in [4], in [11] and in [13] was inactive. Also, the AC50 is 69.1 nM (active) in test [2]; 0.962 µM (active) in test [3]; 4.36 µM (active) in test [5]; 1.01 µM (active) in [6]; 5460 nM (active) in test [7]; 14600 nM (active) in test [16]. In addition, the AC50 in test [10] is 4670 nM (active); in [12] it was 17900 nM (active); in [14] it was 703 nM (active).
On to `O=[N+]([O-])c1cc(C(F)(F)F)c(Cl)c([N+](=O)[O-])c1Nc1ncc(C(F)(F)F)cc1Cl`, for which the AC50 in test [1] is 465 nM (active); in test [2], 481 nM (active); in test [3] it was 1.13 µM (active); in test [4], 263 nM (active); in [5], 5.3 µM (active); in test [6], 0.481 µM (active). Further, the AC50 in test [7] was 669 nM (active); in [8], 100000 nM (active); in test [9], 142000 nM (active); in [16], 905 nM (active); in test [10] it was 390 nM (active); in [11], 549 nM (active). In addition, the half-maximal activity concentration (AC50) in test [12] was 885 nM (active); in test [13], 1900 nM (active); in test [14] it was 425 nM (active); in the test with DIO2 (gene 1734) it was 2040 nM (active); in test [15], 291 nM (active). Also, the call in test [17] and in [18] was inactive.
Consider `CC(C)N(C(=O)SCC(Cl)=C(Cl)Cl)C(C)C`, for which the concentration at half-maximal activity (AC50) in test [1] was 10.2 µM (active) and 9.26 µM (active); in test [2], 11.5 µM (active) and 5.51 µM (active); in test [3], 25.7 µM (active) and 20 µM (active); in test [5], 20 µM (active) and 15 µM (active); in test [6], 20 µM (active) and 19 µM (active); in [7] it was 24400 nM (active). In test [16], the AC50 was 27000 nM (active). The compound was called inactive in test [4], in test [9], in [10], in test [11], in test [12] and in test [13]. The outcome in test [14] and in [15] was inactive.
In the case of `CC(COc1ccc(Oc2ccccc2)cc1)Oc1ccccn1` (stereo not given), the AC50 was 10100 nM (active) in [1]; 20000 nM (active) in [2]; 32.7 µM (active) in test [3]; 8.8 µM (active) in test [5]; 20 µM (active) in test [6]. For the same compound, the call in test [4], in [8] and in test [9] was inactive.
Take `CC(=NC#N)N(C)Cc1ccc(Cl)nc1`: the compound was called inactive in [1], in test [2], in test [3], in [4], in test [5] and in test [6]. In addition, the compound was called inactive in test [7], in test [16], in [10], in test [11], in test [12] and in test [13]. For the same compound, the result in test [14] and in [15] was inactive.
